# About 2,100 (0.66%) of roughly 320,000 compounds were called active. About 53% were inconclusive and are not listed. Calls follow the shape of the dose curve; as a rule, active = well fitted inhibition curve with a large enough effect in the signal ratio, with a control signal flat (not every such curve was filed as active); inconclusive = small, poorly fitted or top-dose-only effect, or effect the other way, or a change in a side signal; inactive = flat fitted curve, though single readings scatter; the % refers to the signal ratio. Many of the other results were omitted from the sample, so actives are more common in it than they were.
# Assay: qHTS Assay for Lipid Storage Modulators in Drosophila S3 Cells;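 as to cell number change: cells counted by Cell Tracker Red CMTPX staining in the red channel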; as to lipid storage change, negative = inhibition: % is scaled to controls: 0 for no effect and ±100 for the full control effect
# Details: BODIPY lipid droplet fluorescence, 18-24 h, cells fed with added oleic acid; cell number change: measured here: cell count max response; series mostly up to 46.1 µM; lipid storage change, negative = inhibition: at the top concentration
# Procedure, shortened: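 Drosophila S3 cells loaded with oleic acid (400 uM, as added) and compounds at several concentrations; lipid droplets imaged by 488-nm laser-scanning cytometry, 500–530 nm intensity and object ratio to cell channel. Percent activity normalized to 20 uM Triacsin C.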
# Potency is read from the fitted curve at half-maximal effect.
Structure (SMILES),"lipid storage change, negative = inhibition",cell number change [%],Potency,outcome
O=C(CC(c1ccccc1)c1ccccc1)NCc1cccnc1,0.894% (inactive),-6.85,–,–
O=C(COc1ccc(S(=O)(=O)N2CCOCC2)cc1)Nc1ccccc1F,–,–,–,inactive [at 0.0737 µM]
COc1ccc(N2C(=O)[C@@H]3Cc4ccccc4CN3C2=O)cc1,–,-10.6,–,inactive
O=C(c1ccco1)N1CCCC(c2nc3c(nnn3Cc3ccccc3)c(=O)[nH]2)C1 (stereo not drawn),7.52% (inactive),1.8,–,–
Cc1ccccc1-n1ncc2c1CC(C)(C)CC2NC(=O)c1snnc1C (stereo not drawn),2.11% (inactive),7.34,–,–
CCCS(=O)(=O)c1nc(S(=O)(=O)c2ccc(C)cc2)c(N2CC(C)OC(C)C2)s1 (stereo not drawn),–,-24.5,18.4 µM (active),–
O=c1c(Cc2ccc(Cl)cc2)c(O)ccn1Cc1cccs1,–,1.85,–,inactive
COc1ccc(S(=O)(=O)N(C)c2ccc(C(=O)N3CCCC3)cc2)cc1OC,–,-7.14,0.326 µM (active),–
Cc1nc(C)c(-c2csc(Nc3cccc(O)c3)n2)s1,8.45% (inactive),-15.3,–,–
COc1ccc(N2C(=O)/C(=C/c3ccc([N+](=O)[O-])cc3)N=C2C)c(OC)c1,12.2% (inactive),-0.57,–,–
COc1ccc(NC(=O)CCNS(=O)(=O)c2cc(Br)cnc2N)c(OC)c1,-15% (inactive),–,–,–
N#C/C(=C\c1ccc(OCc2ccccc2)cc1)C(=O)Nc1ccc(C(=O)O)cc1,–,12.2,20.6 µM (active),–
CC1=C(C(=O)OCC2CCCO2)C(c2ccc(Cl)c(Cl)c2)NC(=O)N1 (stereo not drawn),0.886% (inactive),6.97,–,–
O=C(Nc1ccc(N2CCCC2)c(Cl)c1)c1ccc([N+](=O)[O-])o1,-19.2% (inactive),2.06,–,–
CN(C(=O)COC(=O)CCc1nc2ccccc2c(=O)[nH]1)C1CCS(=O)(=O)C1 (stereo not drawn),-17.9% (inactive),-1.94,–,–
C=CCC(NCc1ccco1)c1ccc(OC)cc1 (stereo not drawn),-17.7% (inactive),-21.6,–,–
COc1ccc(NC(=O)c2ccc(S(=O)(=O)N3CCCCC3)cc2)c(OC)c1,–,-34.1,–,inactive
Cc1ccc(S(=O)(=O)C2(C(=O)N3CCN(c4cc(C)ccc4C)CC3)CC2)cc1,6.15% (inactive),–,–,–
Oc1ccccc1C1=NN(c2ccccc2)C(c2ccccc2)C1 (stereo not drawn),–,0.901,1.64 µM (active),–
CS(=O)(=O)Cc1ccc(C(=O)N(CCc2ccccc2)Cc2ccccc2)cc1,–,-0.348,–,inactive
O=C(CSc1nnnn1-c1ccc2c(c1)OCCO2)N1CCN(C(=O)c2ccco2)CC1,1.65% (inactive),-0.608,–,–
Cc1ccc(NC(=O)c2c(C)nn(-c3ccccc3)c2Cl)c(C)c1,1.17% (inactive),-13.2,–,–
CN1CCN(C(=O)c2ccc(Oc3ccc([N+](=O)[O-])cc3)cc2)CC1,–,–,–,inactive

Structure (SMILES),"lipid storage change, negative = inhibition",cell number change [%],Potency,outcome
Cc1ccccc1-c1nc2sc3c(c2c(=O)o1)CCC3,2.37% (inactive),4.59,–,–
Cc1nc2c(sc(=S)n2Cc2ccco2)c(=O)n1CC(=O)Nc1ccc(F)cc1,–,20.2,16.4 µM (active),–
COc1ccc2c(c1)[C@H]1[C@H](CO2)[C@H](c2ccccc2)[C@]2(C)C(=O)Nc3ccccc3C(=O)N12,7.61% (inactive),-2.57,–,–
O=C(CN1CCC(NC(=O)c2ccccc2F)CC1)NCc1ccc(F)cc1,–,-14.5,20.6 µM (active),–
Cc1ccc2nc(/C(C#N)=C\c3ccc(Oc4ccc(C(F)(F)F)cc4[N+](=O)[O-])cc3)[nH]c2c1,-3.61% (inactive),1.55,–,–
O=C(O)c1cccc2c3c([nH]c12)CCCC3,-7.44% (inactive),23.1,–,–
Cc1cc2c(cc1S(=O)(=O)Nc1cccc(C)c1C)n(C)c(=O)c(=O)n2C,–,-26.2,9.2 µM (active),–
Cc1cccc(C)c1NC(=O)C(C)N1CCCC1 (stereo not drawn),-11.2% (inactive),0.595,–,–
CCC(C(=O)NC1CCCCC1)N(Cc1cccs1)C(=O)c1snc(C(N)=O)c1N (stereo not drawn),23.1% (inactive),–,–,–
Cc1nc(S(=O)(=O)N2CCN(C3c4ccccc4-c4ccccc43)CC2)cn1C,10.6% (inactive),19.2,–,–
COc1ccc(OC)c(NC(=O)CCCc2ccccc2)c1,–,8.01,–,inactive
COC(=O)CN(c1cccc(OC)c1)S(C)(=O)=O,–,-6.69,16.4 µM (active),–
Cc1ccccc1CS(=O)(=O)CCC(=O)NCc1ccccn1,-5.48% (inactive),-19.8,–,–
CC(C)Nc1nc(NC(C)C)nc(Nn2cnnc2)n1,-11.9% (inactive),-7.52,–,–
O=C(C/C=N/OCc1ccc(Cl)cc1Cl)c1ccc(Cl)cc1,-12% (inactive),4.16,–,–
Cc1ccccc1/C=N/n1c(COc2ccccc2)n[nH]c1=S,13.7% (inactive),4.96,–,–
CN(C(=O)CCN1C(=O)/C(=C/c2ccccc2)SC1=S)C1CCS(=O)(=O)C1 (stereo not drawn),–,10.8,–,inactive
Cc1nc(N2CCCCC2)sc1C(=O)c1cccc([N+](=O)[O-])c1,-23.7% (inactive),-2.77,–,–
Cc1ccc(C(=O)N/C(=C\c2cccs2)C(=O)NCc2cccnc2)cc1,15.8% (inactive),10.4,–,–
Cc1occc1C(=O)N1CCN(S(C)(=O)=O)CC1,–,15.2,–,inactive
CC(C)OC(=O)/C(C#N)=C\c1cccnc1,2.35% (inactive),5.73,–,–
CN(C)CCCNc1ccc(-c2cc(Nc3cccc(Cl)c3)ncn2)cn1,8.12% (inactive),7.36,–,–
CCCOc1ccc(C(=O)O)cc1,-24.9% (inactive),0.594,–,–

Structure (SMILES),"lipid storage change, negative = inhibition",cell number change [%],Potency,outcome
Cc1nn(CC(=O)NC(C)C)c(C)c1[N+](=O)[O-],24.3% (inactive),17.1,–,–
COc1ccc(C2(C(=O)Nc3ccc(C(=O)N4CCOCC4)cc3)CCOCC2)cc1,9.82% (inactive),6.9,–,–
CC(C)[C@H](NC(=O)NC1CCN(Cc2ccccc2)CC1)C(=O)O,-6.91% (inactive),11.2,–,–
O=C(NC(Cc1ccccc1)C(=O)O)c1ccco1 (stereo not drawn),16% (inactive),6.62,–,–
COc1ccc(CCNC(=O)C2CCN(C(=O)c3ccc(Br)cc3)CC2)cc1,–,-9.49,5.8 µM (active),–
COCCNC(=O)Cn1nc(-c2ccccc2C)ccc1=O,-4.82% (inactive),8.76,–,–
CCOc1ccc(NC(=O)NC(C)c2ccc3c(c2)OCO3)cc1 (stereo not drawn),15.4% (inactive),-0.862,–,–
CN(CC(=O)Nc1cccc(F)c1)C(=O)c1cc(=O)[nH]c2ccccc12,-3.39% (inactive),6.52,–,–
COc1ccc(CCNC(=O)Cn2cnc3c(nnn3Cc3ccc(C)cc3)c2=O)cc1OC,5.48% (inactive),-15.1,–,–
COc1cc(Cl)nn(-c2ccccc2)c1=O,6.03% (inactive),0.264,–,–
CCn1c(C)c(C(C)=O)c(SC)nc1=S,–,-9.08,23.1 µM (active),–
CSc1ncccc1C(=O)Nc1cccc(S(=O)(=O)N2CCCCC2)c1,–,0.775,16.4 µM (active),–
COC(=O)C(C(=O)OC)C(C[N+](=O)[O-])c1ccc(OC)cc1 (stereo not drawn),-0.0854% (inactive),-3.46,–,–
CCC1CCCCN1C(=O)c1sc2nc(C)nc(N(CC)CC)c2c1C (stereo not drawn),7% (inactive),9.48,–,–
CC(C)(Oc1ccc(CCNC(=O)c2ccc(-c3ccccc3)o2)cc1)C(=O)O,-18.4% (inactive),7.48,–,–
COc1ccc2c(c1)C(=O)N1[C@H]3c4cc(C)ccc4OC[C@@H]3[C@H](c3ccccc3)[C@]1(C)C(=O)N2,10.4% (inactive),11.4,–,–
Cc1cccc(CSc2nnc([C@@H]3CCCN3C(=O)OC(C)(C)C)o2)c1,0.387% (inactive),6.08,–,–
CCCc1ccc2oc(C(=O)N3CCN(CC(=O)NC(C)C)CC3)c(C)c2c1,–,-11.6,4.11 µM (active),–
Cc1cc(C)cc(N2CC(C(=O)Nc3cc(C)on3)CC2=O)c1 (stereo not drawn),-6.62% (inactive),-8.97,–,–
COc1ccccc1CN(C)C(=O)C(c1ccccc1)c1ccccc1,–,14.8,20.6 µM (active),–
CCN(CC)C(=O)c1[nH]cnc1C(=O)N[C@@H](CC(C)C)C(=O)OCc1ccccc1,-21.5% (inactive),-10.8,–,–
O=C(NC1CCCC1)C(c1ccsc1)N(C(=O)Cc1cccs1)c1ccc(F)cc1 (stereo not drawn),-14.8% (inactive),-21.2,–,–
COC(=O)c1cn(NC(=O)/C=C/c2ccc(OC)c(OC)c2)c(=O)c2ccccc12,-1.77% (inactive),-14.9,–,–

Structure (SMILES),"lipid storage change, negative = inhibition",cell number change [%],Potency,outcome
COc1ccc(C)cc1S(=O)(=O)N(CC(=O)Nc1cccc([N+](=O)[O-])c1)c1cc(C)cc(C)c1,–,–,–,inactive
O=C(Cc1ccccc1)NC1CCN(C(=O)NCc2ccccc2)CC1,-20.6% (inactive),-0.661,–,–
CCc1nnc(NC(=O)C2CC(=O)N(C3CCCC3)C2)s1 (stereo not drawn),–,8.4,–,inactive
Cc1nc([N+](=O)[O-])c(SCC(N)=O)n1Cc1ccccc1,-0.96% (inactive),11.1,–,–
Nc1nc(C2CCCN2S(=O)(=O)c2ccc(Cl)cc2)cs1 (stereo not drawn),–,-2,–,inactive
CCCN1CN(Cc2ccccc2)CC2=C1CC(C)(C)CC2=O,-10.6% (inactive),-2.17,–,–
COc1ccc(OC)c(S(=O)(=O)N2CCC(C(=O)N3CCCCCC3)CC2)c1,-21.6% (inactive),10.5,–,–
O=C(COC(=O)c1ccccc1O)Nc1cccc(S(=O)(=O)N2CCCC2)c1,–,-0.622,2.91 µM (active),–
O=C1c2cc3ccccc3c(-c3ccccc3)c2C(=O)N1c1ccccn1,–,-7.79,23.1 µM (active),–
Cc1ccc(S(=O)(=O)N(C)C)cc1NS(=O)(=O)c1ccc(Cl)s1,–,0.163,6.51 µM (active),–
Cc1cc(/C=C2\SC(=O)N(CC(=O)Nc3ccccc3F)C2=O)c(C)n1C,-0.336% (inactive),1.47,–,–
COc1ccc(/C(O)=C2/C(=O)C(=O)N(CCN(C)C)C2c2ccccc2)cc1Cl (stereo not drawn),4.66% (inactive),-4.09,–,–
CCOC(=O)c1c(C)nc2ccccc2c1C,–,–,–,inactive
Cc1cc(NS(=O)(=O)c2ccc3c(c2)OCCO3)no1,5.36% (inactive),5.55,–,–
CCCCNCCOCCSc1ccc(Cl)cc1,-18.9% (inactive),-17.4,–,–
O=c1c(Cl)c(NCc2ccccc2Cl)cnn1C12CC3CC(CC(C3)C1)C2,–,-8.24,13 µM (active),–
CCOC(=O)CSc1ccc(S(=O)(=O)N2CCCCC2)cc1[N+](=O)[O-],–,12.9,–,inactive
Cc1cccc(C)c1NC(=O)CN(C)C(=O)c1cccc(-n2cccc2)c1,9.6% [at 0.0737 µM] (inactive),–,–,–
CS(=O)(=O)c1ccc(C(=O)Nc2ccc(N3CCOCC3)cc2)c(Cl)c1,-24.8% (inactive),–,–,–
O=C(c1ccccc1)N1CCN(CC(O)COc2ccc(Br)cc2)CC1 (stereo not drawn),–,–,–,inactive
COc1cc(CC(=O)OCC(=O)NC2CCCCC2C)cc(OC)c1OC (stereo not drawn),8.4% (inactive),-2.51,–,–
Cc1c(C)n(C)c2ccc(C(=O)NCCCN3CCN(c4ccc(F)cc4)CC3)cc12,8.52% (inactive),4.18,–,–
Cc1ccc(S(=O)(=O)N2CCCCC2)cc1C(=O)N1CCN(c2ccccn2)CC1,7.29% (inactive),–,–,–
